Measurements reported in PubChem BioAssay AID1159580 (chemical genetic matrix, 2015).
“And” between values parts separate entries of the source, which are not always exact repeats. Equal values may be shown once. Screen size: about 5,500 compounds; about 2,000 (36%) were called active. Another 18% or so got no clear call; they are omitted. No stated cut-off is given here; in the data, active means normalized growth mostly below about 0.91 (no sharp cut-off); inconclusive means no clear call, values can overlap the other calls; inactive means mostly above about 0.92. Some of the results follow.

Experiment: chemical genetic growth profiling, strain panel (AID 1159580);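 further: tested at 20 µM; growth read once vehicle control cultures reached saturation at 30 °C; 1 = growth at the plate median or of vehicle wells; lower values mean less growth of the strain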
Settings: S. cerevisiae deletion strains, growth OD

Measured: normalized growth

Nc1nc(N)c2nc(CNc3ccc(C(=O)NC(CCC(=O)O)C(=O)O)cc3)cnc2n1 (stereo not given)
inactive: locus YAL013W, strain DEP1, hits give low values 1.03 | locus YAL021C, strain ccr4, hits give low values 0.925 | locus YAL026C, strain drs2, hits give low values 0.991 | locus YAL030W, strain snc1, hits give low values 0.989 | locus YAL040C, strain CLN3, hits give low values 0.994 | locus YBL061C, strain skt5, hits give low values 1 | locus YBR009C, strain hhf1, hits give low values 0.991 | locus YBR023C, strain chs3, hits give low values 0.995 | locus YBR171W, strain sec66, hits give low values 1.01 | locus YBR229C, strain ROT2, hits give low values 1 | locus YBR231C, strain swc5, hits give low values 1.01 | locus YBR279W, strain paf1, hits give low values 1 | locus YCL011C, strain gbp2, hits give low values 0.983 | locus YCL016C, strain dcc1, hits give low values 0.975 | locus YCL029C, strain bik1, hits give low values 0.977 | locus YCL069W, strain vba3, hits give low values 0.996 | locus YCR088W, strain abp1, hits give low values 0.996 | locus YDL005C, strain med2, hits give low values 0.996 | locus YDL035C, strain GPR1, hits give low values 1.03 | locus YDL040C, strain nat1, hits give low values 1 | locus YDL074C, strain BRE1, hits give low values 0.993 | locus YDL101C, strain DUN1, hits give low values 0.996 | locus YDL134C, strain PPH21, hits give low values 1.02 | locus YDL185W, strain tfp1, hits give low values 0.961 | locus YDL192W, strain arf1, hits give low values 1 | locus YDR001C, strain nth1, hits give low values 0.987 | locus YDR069C, strain doa4, hits give low values 0.985 | locus YDR101C, strain arx1, hits give low values 0.982 | locus YDR137W, strain rgp1, hits give low values 0.985 | locus YDR150W, strain NUM1, hits give low values 1 | locus YDR159W, strain sac3, hits give low values 1.05 | locus YDR162C, strain NBP2, hits give low values 0.993 | locus YDR195W, strain ref2 0.961 | locus YDR297W, strain sur2, hits give low values 1 | locus YDR318W, strain mcm21, hits give low values 1 | locus YDR334W, strain swr1, hits give low values 0.985 | locus YDR335W, strain msn5, hits give low values 0.977 | locus YDR363W, strain ESC2, hits give low values 1 | locus YDR388W, hits give low values 0.994 | locus YDR392W, strain spt3, hits give low values 0.94 | locus YDR502C, strain sam2, hits give low values 1 | locus YEL003W, strain gim4, hits give low values 1 | locus YEL037C, strain rad23, hits give low values 0.989 | locus YEL061C, strain CIN8 (second series), hits give low values 0.996 | locus YEL061C, strain CIN8, hits give low values 0.994 | locus YER002W, strain NOP16, hits give low values 0.993 | locus YER015W, strain faa2, hits give low values 0.994 | locus YER016W, strain bim1, hits give low values 0.998 | locus YER110C, hits give low values 0.981 | locus YER111C, strain swi4, hits give low values 0.995 | locus YER155C, strain BEM2 (second series), hits give low values 1.05 | locus YER155C, strain BEM2, hits give low values 0.987 | locus YER167W, strain BCK2, hits give low values 1 | locus YFR010W, strain ubp6, hits give low values 0.982 | locus YGL078C, strain dbp3, hits give low values 0.999 | locus YGL086W, strain mad1, hits give low values 0.994 | locus YGL167C, strain pmr1, hits give low values 0.974 | locus YGL173C, strain kem1, hits give low values 1.01 | locus YGL227W, strain vid30, hits give low values 1 | locus YGL240W, strain doc1, hits give low values 1.03 | locus YGL248W, strain PDE1, hits give low values 1 | locus YGL253W, strain hxk2, hits give low values 1.01 | locus YGR078C, strain PAC10, hits give low values 1.02 and 0.965 | locus YGR135W, strain pre9, hits give low values 0.998 | locus YGR252W, strain gcn5, hits give low values 1.14 | locus YHR013C, strain ard1, hits give low values 0.971 | locus YHR027C, strain rpn1, hits give low values 0.982 | locus YHR030C, strain SLT2, hits give low values 0.99 | locus YHR079C, strain IRE1 (second series), hits give low values 0.978 | locus YHR094C, strain hxt1, hits give low values 0.991 | locus YHR129C, strain ARP1, hits give low values 1 | locus YHR142W, strain chs7, hits give low values 0.965 | locus YHR200W, strain rpn10, hits give low values 0.992 | locus YIL066C, strain RNR3, hits give low values 1 | locus YIL073C, strain SPO22, hits give low values 0.946 | locus YIL125W, strain kgd1, hits give low values 0.993 | locus YIR030C, strain dcg1, hits give low values 0.988 | locus YJL092W, strain hpr5, hits give low values 0.983 | locus YJL095W, strain BCK1 (second series), hits give low values 0.985 | locus YJL095W, strain BCK1, hits give low values 0.984 | locus YJL115W, strain asf1, hits give low values 0.962 | locus YJL129C, strain trk1, hits give low values 0.998 | locus YJL134W, strain LCB3, hits give low values 0.988 | locus YJL154C, strain vps35, hits give low values 0.99 | locus YJL164C, strain tpk1, hits give low values 0.964 | locus YJL166W, strain qcr8, hits give low values 1.02 | locus YJL168C, strain set2, hits give low values 0.998 | locus YJL187C, strain SWE1 (second series), hits give low values 0.992 | locus YJR043C, strain POL32, hits give low values 1.04
active: locus YBR021W, strain FUR4, hits give low values 1.2 [resistant]
